# Several values for one entry are separate records, joined by “and”; a condition that tells them apart may be missing. Equal values may be shown once. Records with an inconclusive call do not appear. A call without a number means that no potency is given here. Values without a mark were called inactive. Activity calls are given as the source filed them. Unless noted, calls follow the shape of the dose curve; as a rule, active = well fitted curve in the direction sought with a large enough effect in the repeat runs; inconclusive = weak or mixed curves; inactive = no such curve, though single readings can be large; an effect the other way counts as inactive or inconclusive.
# How the values were obtained:
# [1] = qHTS assay to identify small molecule agonists of the NFkB signaling pathway - cell viability counter screen (AID 1159515; calls by dose curve; also: nearly all actives have a fitted effect of over 55% in size)
# Summary of the method: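 ME-180 NFkB-bla cells, 2,000/well; overnight attach; compound 5 hr, 37 C/5% CO2; LiveBLAzer substrate 1.5 hr RT; then CellTiter-Glo in same wells, 30 min RT, luminescence read.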
# [2] = qHTS assay to identify small molecule agonists of the endoplasmic reticulum stress response signaling pathway (AID 1159516; active = well fitted activation curve with a large enough effect in the signal ratio in the repeat runs, not every such curve was filed as active; the % refers to the signal ratio)
# Summary of the method: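 HeLa ESRE-bla reporter line; cpd 5 h, 37 C/5% CO2; LiveBLAzer B/G FRET substrate 2 h RT; ex 405, em 460/530 nm.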
# [3] = qHTS assay to identify small molecule agonists of the endoplasmic reticulum stress response signaling pathway - cell viability counter screen (AID 1159517; calls by dose curve;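 also: HeLa cells carrying an ER stress response element beta-lactamase reporter; nearly all actives have a fitted effect of over 50% in size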)
# Summary of the method: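 ESRE-bla HeLa cells (1,500/well) were plated overnight at 37 C and exposed to compounds for 5 hr. After the 2 hr beta-lactamase substrate read, CellTiter-Glo went into the same wells, and luminescence was read after 30 min at room temperature.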
# [4] = qHTS assay to identify small molecule agonists of the AP-1 signaling pathway - cell viability counter screen (AID 1159525; calls by dose curve; also: nearly all actives have a fitted effect of over 55% in size)
# Summary of the method: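 Intracellular ATP by Cell Titer Glo luminescence (30 min, RT) in the same ME-180 AP-1-bla wells after the 5 h compound exposure at 37 °C. Normalised to tetra n-octyl ammonium bromide and DMSO controls.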
# [5] = qHTS assay to identify small molecule agonists of the AP-1 signaling pathway (AID 1159526; calls by dose curve)
# [6] = qHTS assay to identify small molecule agonists of the RXR signaling pathway - cell viability counter screen (AID 1159529); also: nearly all actives have a fitted effect of over 50% in size; also: potency is read from the fitted curve at half-maximal effect
# Summary of the method: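 Compounds dissolved in DMSO were pinned onto HEK 293T cells carrying a beta-lactamase reporter under RXR-alpha control and incubated 16 hr. Cytotoxicity was then quantified by CellTiter-Glo luminescence.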
# [7] = qHTS assay to identify small molecule antagonists of the retinoic acid receptor (RAR) signaling pathway (AID 1159552; also: nearly all actives have a fitted effect of over 50% in size; also: potency is read from the fitted curve at half-maximal effect)
# Summary of the method: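 Test chemicals and DMSO controls were pin-transferred onto C3RL4 cells a day after seeding; retinol (1 uM final) followed at once. Luminescent reporter output was quantified after 6 hr of co-incubation and 30 min with detection reagent.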
# [8] = qHTS assay to identify small molecule antagonists of the estrogen related receptor (ERR) signaling pathway - cell viability counter screen (AID 1224818)
# Summary of the method: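 Fluorescence from CellTiter-Fluor, read 30 min after reagent addition at 37 C, measured viability of ERR cells exposed to compounds for 17.5 h. Cells had settled 6 h before dosing.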
# [9] = qHTS assay to identify small molecule antagonists of the estrogen related receptor (ERR) signaling pathway (AID 1224819; also: nearly all actives have a fitted effect of over 50% in size; also: potency is read from the fitted curve at half-maximal effect)
# Summary of the method: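 Luminescence readout (One-Glo, 30 min, RT) of ERR cell line after 18 h compound exposure at 37 C; cells seeded 2,000/well, pre-incubated 6 h, compounds pinned from DMSO stocks.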
# [10] = qHTS assay to identify small molecule agonists of the estrogen related receptor (ERR) signaling pathway (AID 1224820)
# Summary of the method: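 After 6 h plating (2,000 cells/well) and 18 h compound treatment at 37 C, ERR cells were lysed with One-Glo and luminescence read after 30 min at room temperature.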
# [11] = qHTS assay to identify small molecule agonists of the estrogen related receptor signaling pathway with the pleiotropic PPARgamma coactivator (PGC) (AID 1224823)
# Summary of the method: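 Luminescence from One-Glo reagent (30 min, room temperature) was read after 18 h compound treatment at 37 C of PGC/ERR cells plated 6 h beforehand; compounds delivered in DMSO by pin tool.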
# [12] = molecular target: Nuclear receptor ROR-gamma (Homo sapiens) (UniProt P51449); test: qHTS assay to identify small molecule antagonists of the retinoid-related orphan receptor gamma (ROR-gamma) signaling pathway (AID 1159521; also: nearly all actives have a fitted effect of over 50% in size; also: potency is read from the fitted curve at half-maximal effect)
# Summary of the method: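 Test compounds were applied to Tet-on RORγ CHO cells 2 h ahead of doxycycline hyclate (1 uM final). Luciferase reporter activity was quantified by luminescence after 16 h at 37 C and 5% CO2.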
# [13] = qHTS assay to identify small molecule antagonists of the retinoid acid receptor (RAR) signaling pathway - cell viability counter screen (AID 1159551); also: nearly all actives have a fitted effect of over 35% in size
# Summary of the method: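 C3RL4 RARE-luciferase line; cpds + retinol 1 uM final, 6 h, 37 C/5% CO2; CellTiter-Glo ATP luminescence, 30 min RT.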
# [14] = qHTS assay to identify small molecule agonists of the retinoic acid receptor (RAR) signaling pathway (AID 1159553); conditions: C3RL4 RARE luciferase reporter, agonist, 6 h; activation: at 73.3 µM (top of the series) unless noted; also: potency is read from the fitted curve at half-maximal effect
# Summary of the method: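 RARE-luc C3RL4 cells; overnight attachment 37 C/5% CO2; compound (DMSO) 6 hr; luciferase reagent, 30 min RT; luminescence read-out.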
# [15] = tested on: estrogen-related receptor alpha (ERRalpha) with PGC-1alpha coactivator, human; test: qHTS assay to identify small molecule antagonists of the estrogen related receptor signaling pathway with the pleiotropic PPARgamma coactivator (PGC) (AID 1224821; calls by dose curve)
# Summary of the method: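 Luminescence from One-Glo luciferase reagent (30 min, room temperature) measured after 18 h compound treatment at 37 °C. Cells carry the PGC/ERR reporter and were seeded 6 h prior to dosing.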
# [16] = qHTS assay to identify small molecule antagonists of the estrogen related receptor signaling pathway with the pleiotropic PPARgamma coactivator (PGC) cell viability counter screen (AID 1224822)
# Summary of the method: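 Fluorescence read-out of CellTiter-Fluor after 30 min at 37 C; PGC/ERR cells, 2,000 per well, had been exposed to DMSO-dissolved compounds for 17.5 h following a 6 h pre-incubation.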
# [17] = qHTS assay to identify small molecule agonists of the vitamin D receptor (VDR) signaling pathway - cell viability counter screen (AID 743224); also: nearly all actives have a fitted effect of over 50% in size; also: potency is read from the fitted curve at half-maximal effect
# Summary of the method: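 Cytotoxicity counter screen: VDR-bla cells, 16 h compound exposure at 37C, 5% CO2; CellTiter-Glo luminescence, 30 min RT, same wells as bla read.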
# [18] = qHTS assay to identify small molecule antagonists of the retinoid-related orphan receptor gamma (ROR-gamma) signaling pathway - cell viability counter screen (AID 1159520); also: nearly all actives have a fitted effect of over 50% in size
# Summary of the method: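 Cytotoxicity was read from cellular ATP (CellTiter-Glo luminescence) after 16 hr at 37 C with 1 uM doxycycline induction. The inducer was added 2 hr after compound transfer to Tet-on ROR gamma CHO cells.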
# [19] = molecular target: Retinoic acid receptor RXR-alpha (Homo sapiens) (UniProt P19793); test: qHTS assay to identify small molecule agonists of the RXR signaling pathway (AID 1159527; calls by dose curve; also: nearly all actives have a fitted effect of over 35% in size)
# Summary of the method: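 Using 9-cis retinoic acid as the reference agonist, chemicals were tested in HEK 293T cells […] for 16 hr; substrate loading lasted 2 hr at room temperature.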
# [20] = qHTS assay to identify small molecule antagonists of the vitamin D receptor (VDR) signaling pathway - cell viability counter screen (AID 743225); also: nearly all actives have a fitted effect of over 50% in size; also: potency is read from the fitted curve at half-maximal effect
# Summary of the method: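 Compounds were pinned onto VDR-bla HEK 293T cells together with 1-alpha,25-dihydroxyvitamin D3 at 3 nM final. After 16 h at 37C and 5% CO2 plus the reporter readout, cell viability was measured by CellTiter-Glo luminescence (30 min, room temperature).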
# Chain of Retinoic acid receptor RXR-alpha (Homo sapiens) (P19793 whole entry, looked up): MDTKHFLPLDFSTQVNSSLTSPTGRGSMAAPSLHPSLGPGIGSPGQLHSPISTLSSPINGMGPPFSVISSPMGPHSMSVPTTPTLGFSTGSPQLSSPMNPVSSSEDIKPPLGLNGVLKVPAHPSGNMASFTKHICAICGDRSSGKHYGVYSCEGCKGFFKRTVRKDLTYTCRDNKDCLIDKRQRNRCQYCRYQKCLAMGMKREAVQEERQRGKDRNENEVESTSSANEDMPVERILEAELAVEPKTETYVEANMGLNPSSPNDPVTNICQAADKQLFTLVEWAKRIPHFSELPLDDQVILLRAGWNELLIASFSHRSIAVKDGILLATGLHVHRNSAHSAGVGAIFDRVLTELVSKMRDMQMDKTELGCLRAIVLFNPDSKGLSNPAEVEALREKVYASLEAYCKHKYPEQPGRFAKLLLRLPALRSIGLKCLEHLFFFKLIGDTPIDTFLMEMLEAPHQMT
smiles,measurement,setting,value
CC(=O)[C@H]1CC[C@H]2[C@@H]3CCC4=CC(=O)CC[C@]4(C)[C@H]3CC[C@]12C,Potency,[1],inactive
same,Potency,[2],inactive
same,Potency,[3],inactive
same,Potency,[4],inactive
same,Potency,[5],inactive
same,Potency,[6],38.7 µM (active) and 43.6 µM (active)
same,Potency,[7],48.3 µM (active) and 30.6 µM (active)
same,outcome,[8],inactive
same,Potency,[9],11.9 µM (active)
same,outcome,[10],inactive
same,outcome,[11],inactive
CCCCN(CCCC)CC(O)c1cc(Cl)cc2c1-c1ccc(Cl)cc1/C2=C/c1ccc(Cl)cc1 (centres undefined),Potency,[1],inactive
same,Potency,[2],inactive
same,Potency,[3],inactive
same,Potency,[12],29.8 µM (active)
same,Potency,[4],inactive
same,Potency,[13],inactive
same,Potency,[14],inactive
same,outcome,[8],inactive
same,Potency,[9],inactive
same,outcome,[10],inactive
same,Potency,[15],inactive
same,Potency,[16],inactive
same,outcome,[11],inactive
O=C(/C=C/c1ccc(O)c(O)c1)O[C@@H](C(=O)O)[C@@H](OC(=O)/C=C/c1ccc(O)c(O)c1)C(=O)O,Potency,[17],inactive
same,Potency,[1],inactive
same,Potency,[2],inactive
same,Potency,[18],inactive
same,Potency,[12],inactive
same,Potency,[4],inactive
same,Potency,[5],inactive
same,Potency,[19],inactive
same,Potency,[6],inactive
same,Potency,[13],inactive
same,Potency,[7],inactive
same,Potency,[14],inactive
Nc1ccc(NCCO)c([N+](=O)[O-])c1,Potency,[17],inactive
same,Potency,[20],inactive
same,Potency,[1],inactive
same,Potency,[2],inactive
same,Potency,[3],inactive
same,Potency,[4],inactive
same,Potency,[5],inactive
same,Potency,[19],inactive
same,Potency,[6],inactive
same,Potency,[14],inactive
Oc1cc(Cl)cc(Cl)c1Cl,Potency,[20],inactive
same,Potency,[1],inactive
same,Potency,[2],inactive
same,Potency,[3],inactive
same,Potency,[4],inactive
same,Potency,[19],inactive
same,Potency,[6],inactive
same,Potency,[13],inactive
same,Potency,[14],inactive
[Cl][Pt-2]([Cl])([Cl])[Cl],Potency,[1],inactive
same,Potency,[2],inactive
same,Potency,[3],inactive
same,Potency,[4],inactive
same,Potency,[6],inactive
same,Potency,[13],inactive
same,Potency,[14],inactive
CC1(C)CC(O)CC(C)(C)N1,Potency,[17],inactive
same,Potency,[20],inactive
same,Potency,[1],inactive
same,Potency,[2],inactive
same,Potency,[18],inactive
same,Potency,[12],inactive
same,Potency,[4],inactive
same,Potency,[5],inactive
same,Potency,[19],inactive
same,Potency,[6],inactive
same,Potency,[13],inactive
same,Potency,[7],inactive
same,Potency,[14],inactive
COC(=O)Nc1nc2ccc(C(=O)c3ccccc3)cc2[nH]1,Potency,[17],inactive
same,Potency,[20],inactive
same,Potency,[1],inactive
same,Potency,[2],inactive
same,Potency,[3],inactive
same,Potency,[4],inactive
same,Potency,[6],inactive
same,Potency,[13],inactive
same,Potency,[7],inactive
same,Potency,[14],inactive
Nc1cc(Cl)c(O)c(Cl)c1,Potency,[17],inactive
same,Potency,[20],inactive
same,Potency,[1],inactive
same,Potency,[2],inactive
same,Potency,[3],inactive
same,Potency,[12],68.6 µM (active)
same,Potency,[6],inactive
same,Potency,[13],inactive
c1ccc(C(O[C@@H]2CCCN(CCc3ccc4c(c3)OCO4)C2)c2ccccc2)cc1,Potency,[1],inactive
same,Potency,[2],inactive
same,Potency,[3],inactive
same,Potency,[12],61.1 µM (active)
same,Potency,[6],inactive
same,Potency,[13],inactive
COc1cc2nc(N3CCN(C(=O)c4ccco4)CC3)nc(N)c2cc1OC,Potency,[1],inactive
same,Potency,[2],inactive
same,Potency,[3],inactive
same,"viability change, negative = cytotoxic",[4],-7.1% [at 15.8 µM]
same,activation,[5],3.7% [at 15.8 µM]
same,activation,[19],-11.7% [at 15.8 µM]
same,"activity change, negative = cytotoxicity",[13],-9.47% [at 19 µM]
CCCC(=O)OC(C)(C)Cc1ccccc1,Potency,[17],inactive
same,Potency,[1],inactive
same,Potency,[2],inactive
same,Potency,[18],inactive
same,Potency,[12],inactive
same,Potency,[4],inactive
same,Potency,[5],inactive
same,Potency,[19],inactive
same,Potency,[6],inactive
same,Potency,[13],inactive
same,Potency,[7],inactive
same,Potency,[14],inactive
CC[C@H](C)COC(=O)/C=C/c1ccc(N=Cc2ccc(OC)cc2)cc1,Potency,[1],inactive
same,Potency,[2],inactive
same,Potency,[3],inactive
same,Potency,[12],inactive
same,Potency,[7],inactive
same,Potency,[14],1.22 µM (active)
COc1ccc2cc1Oc1ccc(cc1)C[C@H]1c3c(cc4c(c3Oc3cc5c(cc3OC)CCN(C)[C@@H]5C2)OCO4)CCN1C,Potency,[1],inactive
same,Potency,[2],inactive
same,Potency,[3],inactive
same,Potency,[4],inactive
same,Potency,[6],23.9 µM (active)
same,Potency,[7],4.22 µM (active)
same,Potency,[14],inactive
Cc1ccc(C)cc1,Potency,[17],inactive
same,Potency,[20],inactive
same,Potency,[1],inactive
same,Potency,[2],inactive
same,Potency,[18],inactive
same,Potency,[12],inactive
same,Potency,[4],inactive
same,Potency,[5],inactive
same,Potency,[19],inactive
same,Potency,[6],inactive
same,Potency,[13],inactive
same,Potency,[7],inactive
same,Potency,[14],inactive
O=[N+]([O-])c1ccc(O)cc1C(F)(F)F,Potency,[1],inactive
same,Potency,[2],inactive
same,Potency,[3],inactive
same,Potency,[12],7.7 µM (active)
same,Potency,[4],inactive
same,Potency,[5],inactive
same,Potency,[13],inactive
same,Potency,[7],inactive
same,Potency,[14],inactive
CCCCCCCCCCCCOCCOCCOCCOCCOCCOCCOCCOCCOCCO,Potency,[17],29.8 µM (active)
same,Potency,[20],10.7 µM (active)
same,Potency,[1],inactive
same,Potency,[2],inactive
same,Potency,[3],inactive
same,Potency,[6],16.9 µM (active)
OCC(F)(F)F,Potency,[17],inactive
same,Potency,[20],inactive
same,Potency,[1],inactive
same,Potency,[2],inactive
same,Potency,[18],inactive
same,Potency,[12],inactive
same,Potency,[4],inactive
same,Potency,[19],inactive
same,Potency,[6],inactive
same,Potency,[13],inactive
same,Potency,[7],inactive
COC(C)=O,Potency,[17],inactive
same,Potency,[20],inactive
same,Potency,[1],inactive
same,Potency,[2],inactive
same,Potency,[18],inactive
same,Potency,[12],inactive
same,Potency,[4],inactive
same,Potency,[5],inactive
same,Potency,[19],inactive
same,Potency,[6],inactive
same,Potency,[13],inactive
same,Potency,[7],inactive
same,Potency,[14],inactive
OC[C@H]1O[C@H](O[C@H]2O[C@H](CO)[C@@H](O)[C@H](O)[C@H]2O)[C@H](O)[C@@H](O)[C@@H]1O,Potency,[17],inactive
same,Potency,[20],inactive
same,Potency,[1],inactive
same,Potency,[2],inactive
same,Potency,[18],inactive
same,Potency,[12],inactive
same,Potency,[4],inactive
same,Potency,[5],inactive
same,Potency,[6],inactive
same,Potency,[13],inactive
same,Potency,[14],inactive
